Shiga toxin inh: blocks Shiga toxin action in Vero cells; inhibition, % at 38.7 µM; Vero cells, Shiga toxin protein synthesis inhibition reporter; AID 2315; 290,000 compounds, 9.2% hits; in the data active = inhibition mostly above about 28%, no sharp cut-off; inactive = mostly below about 43%; note: 0% is about no effect
Marburg entry inh: Marburg virus entry inhibition. Marburg virus pseudotyped entry inhibition, cell reporter. Potency, µM (series often up to 37.8 µM), for the others: at the highest dose activity change, negative = inhibition, hits mostly inhibitors. 300,000 compounds, 1.8% hits. AID 540276; calls by dose curve; tested in HEK293 cells; note: potency is the fitted concentration of half-maximal effect; % is set by controls: 0 for no effect and ±100 for the full control effect
Cycloheximide cs: counter-screen hit for Shiga toxin inhibitors, cycloheximide; cell reporter, cycloheximide protein synthesis inhibition counterscreen; max response, %; 300,000 compounds, 12% hits; AID 2314; in the data active = max response mostly above about 13%, no sharp cut-off; inactive = mostly below about 14%; note: read at 38.3 µM for the half of the compounds with a filed dose; 0% is about no effect
LASV entry inh: blocks Lassa virus binding to or entry into cells; Lassa virus pseudotype entry inhibition, cell reporter; Potency, µM (titrated, usually from 37.9 µM), without a hit: at the top dose activity change, negative = inhibition, hits mostly inhibitors; 300,000 compounds, 1.2% hits; AID 540256; calls by dose curve; tested in HEK293 cells; note: potency is the fitted concentration of half-maximal effect; % is set by controls: 0 for no effect and ±100 for the full control effect; nearly all actives have a fitted effect of over 50% in size
* = called active by the depositor; ? = inconclusive; nt = not tested or not shown; + = active, no number; [ ] = remark or other dose. Shown are actives, neighbours in structure and some others; about 12% of the full set was active somewhere.

SMILES | Shiga toxin inh | Marburg entry inh | Cycloheximide cs | LASV entry inh
COc1ccc(NC(=O)CNc2cc(S(=O)(=O)N3CCOCC3)ccc2NCC2CCCO2)cc1 (centres undefined) | 14 | 8%[46.1 µM] | 12 | 19%[46.1 µM]
O=C(O)c1ccccc1C(=O)Nc1ccc(-c2csc(-c3ccccc3)n2)cc1 | 73* | ? | 54* | 2%
CCN(CC)CCNC(=O)c1ccc(NC(=O)c2cccc(S(=O)(=O)N3c4ccccc4CC3C)c2)cc1 (centres undefined) | -22 | nt | -2 | nt
Cc1ccc(NC(=S)NC(=O)/C=C/c2ccco2)c(O)c1 | 68 | -18%[46.1 µM] | 60* | -23%[46.1 µM]
C=CCOC(=O)C(=O)/C=C/c1ccc2c(c1)Cc1ccccc1-2 | 25 | nt | 14* | nt
CC(C)=CCN1CCN(Cc2cnc(N3CCCC3)s2)CC1CCO (centres undefined) | -12 | 9%[46.1 µM] | -2 | -17%
Cn1ccnc1C(=O)c1cccc(Br)c1 | 40* | 13%[46.1 µM] | 17* | ?
O=C(COc1ccccc1)c1cn(Cc2ccccc2)c2ccccc12 | 36 | ? | 18* | 4%
Cc1ccc(C)c(N2CCN(C(=O)c3c4c(nc5ccccc35)C(=O)N(C3CCCCC3)C4)CC2)c1 | nt | nt | nt | 19%[46.1 µM]
Cc1nc2ccc(C(=O)N/N=C/c3ccccc3O)cc2[nH]1 | 84* | ? | 44* | ?
COc1cc(/C=N/Nc2ccc(Cl)c(C(=O)O)c2)ccc1OC(=O)c1ccc(F)cc1 | 23 | -32%[46.1 µM] | 13 | ?
CCOc1cccc(C(=O)NC(=S)Nc2ccc3c(c2)OCCO3)c1 | 113* | ? | 61* | nt
O=C(O)CCC(=O)Nc1cccc(-c2csc(-c3ccccc3)n2)c1 | -16 | ? | 3 | ?
C[n+]1cccc(C2C(C#N)=C(N)Oc3c2ccc2ccccc32)c1 (centres undefined) | 76* | ? | 51* | ?
O=C(COc1ccccc1Cl)Nc1ccc(Cl)cn1 | 63* | 15% | 39* | ?
COc1ccc(COC(=O)CNC(=O)C2CCCCC2)cc1F | nt | -10% | nt | 15%
COc1ccc(S(=O)(=O)N2CCCOC2CNC(=O)C(=O)NCCc2ccco2)cc1C (centres undefined) | 21 | ? | 1 | ?
CCCC(=O)c1ccc(N2CCN(C(=O)OCC)CC2)c(F)c1 | 54 | 22% | 23 | 16%
Cc1ccccc1CCNC(=O)c1ccc2c(c1)c(C)c(C)n2Cc1ccccc1 | nt | nt | nt | -11%[46.1 µM]
CC[n+]1c(/C=C/c2ccc(N(C)C)cc2)ccc2ccccc21 | + | 1.6µM* | 24* | 9.2µM*
CCCNC(=O)OC[C@H]1O[C@H](CCON=C(C)CCC(=O)OC[C@H]2O[C@H](C#Cc3ccccc3)C=C[C@H]2Oc2ccc(C)cc2)C=C[C@H]1Oc1ccc(OC)cc1 | nt | -29%[14.2 µM] | nt | nt
CCOC(=O)CNC(=O)N1CCCN(S(=O)(=O)c2ccc3c(ccn3CC)c2)CC1 | nt | nt | nt | 18%[46.1 µM]
Cc1cccc(-c2nc(C#N)c(N3CCCCCC3)o2)c1 | 70* | 14% | 28* | -2%
COc1cc(/C=N/NC(=O)c2ccncc2)ccc1OCC(=O)Nc1ccc(C)c(C)c1 | 40 | -23%[46.1 µM] | 13* | nt
O=C(CN1CCCC1)Nc1cccc(Cl)c1Cl | nt | nt | 10 | nt
SMILES | Shiga toxin inh | Marburg entry inh | Cycloheximide cs | LASV entry inh
OC(CNCc1ccco1)Cn1c2ccccc2c2ccccc21 (centres undefined) | -2 | 16µM* | -2 | ?
NC(=NCc1ccco1)NC(=O)c1ccccc1 | 21* | nt | 27* | nt
COc1ccc(S(=O)(=O)Nc2cc3c(cc2C(C)=O)OCO3)cc1 | -7 | nt | -1 | nt
Cc1ccc(-c2cc(C(=O)O)c3ccccc3n2)c(C)c1 | 5 | nt | 18* | nt
O=c1[nH]cccc1-c1nc2ccccc2n1Cc1cccc(F)c1 | 2 | ? | 23 | 0%
Cc1ccc(OCC(=O)Nc2cccc(-c3nnc(-c4ccccc4)o3)c2)c(C)c1 | 10 | -13% | 1 | ?
COc1ccc(Br)cc1/C=C/C(=O)Nc1ccc2ccccc2c1 | 20 | ? | 33* | -2%
CCC(=O)NN1CCc2cc3ccc(C)cc3nc21 | -4 | -11%[46.1 µM] | -3 | 23%[46.1 µM]
CC(=O)c1cccc(NC(=O)C2C3C=CC(C3=C(c3ccccc3)c3ccccc3)C2C(=O)O)c1 (centres undefined) | 47 | nt | 11* | nt
O=C(O)CCC(=O)OCCN(Cc1ccc(Oc2ccc([N+](=O)[O-])cc2)cc1)C(=O)C(Cl)Cl | nt | -14% | nt | -2%
CC(Sc1nc2c(c(=O)[nH]1)CCCC2)C(=O)Nc1cc(C(F)(F)F)ccc1Cl (centres undefined) | nt | 17%[46.1 µM] | nt | ?
Cc1cc(=O)oc2c(C)c(OCC(=O)NCCCN3CCOCC3)ccc12 | -5 | 25%[46.1 µM] | -1 | 24%[46.1 µM]
N#C/C(=C\c1ccc([N+](=O)[O-])cc1)c1ccccn1 | 49* | 13%[46.1 µM] | 29* | 2%
CCOC(=O)C(O)C1CCc2c([nH]c3ccc(C)cc23)C1=O (centres undefined) | 50 | ? | 25* | 11µM*
O=C(NNC(=S)NC(=O)c1ccc(F)cc1)c1cccnc1 | 1 | 0%[46.1 µM] | -4 | 0%[46.1 µM]
Cc1cc(C)cc(NC(=S)Nc2ccccn2)c1 | + | -12% | 21 | ?
CC(C)CCNC(=O)NC(=O)COc1ccccc1C#N | 30* | 17% | 19* | -19%

Screening results as filed in PubChem BioAssay.
